Experimental data reported in PubChem BioAssay.
Records with an inconclusive call do not appear. The source made the active and inactive calls. Unless noted, the rule behind the calls is not given here.

Tests used:
[1] = rapamycin-like changes in RPL19A-GFP expression – cell-based, S. cerevisiae, multiplex flow cytometry, primary screen (AID 1862; in the data active = percent of DMSO control GFP below about 86%;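 note: lower values mimic rapamycin by blocking the RPL19A rise seen in DMSO cells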); details: S. cerevisiae RPL19A-GFP strain, flow cytometry fluorescence, 3 h; at 10 µM; stronger effect = lower value
[2] = TOR pathway GLN3 branch reporter MEP2-GFP changes – S. cerevisiae, multiplex flow cytometry, primary screen (AID 1867;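 active = GFP response, as percent of the DMSO control, above the screen-wide mean plus 3 SD, about 139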;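 note: median GFP channel fluorescence of barcode-gated MEP2-GFP cells measured by flow cytometry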); details: S. cerevisiae MEP2-GFP strain, 3 h, at 10 µM, stronger effect = higher value
[3] = TOR pathway RTG branch CIT2 reporter changes – S. cerevisiae, GFP fusion, multiplex flow cytometry, primary screen (AID 1870;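 active = percent response above a set limit, the screen-wide mean plus 3 SD, cut at about 130% in these data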;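 note: barcoded CIT2-GFP strain pooled with four other GFP strains with rapamycin as positive control; median GFP fluorescence per well over plate mean of DMSO wells so 100% = DMSO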); details: S. cerevisiae CIT2-GFP expression, 3 h, at 10 µM, stronger effect = higher value
[4] = TOR pathway LAP4-GFP level changes – S. cerevisiae, multiplex flow cytometry, primary screen (AID 1873;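 active = GFP signal, as percent of the solvent control, above the screen mean plus 3 SD, about 149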); details: S. cerevisiae LAP4-GFP expression, 3 h, at 10 µM, stronger effect = higher value
[5] = yeast AGP1-GFP level changes, GLN3 branch – cell-based, multiplex flow cytometry, S. cerevisiae, primary screen (AID 1887;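 active = GFP signal above the screen-wide mean plus 3 SD, that is over about 124.5% of the solvent control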;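 note: AGP1-GFP fusion strain of S. cerevisiae within a five-strain barcoded multiplex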); details: 3 h, at 10 µM, stronger effect = higher value
[6] = reduced mouse 2C T cell binding to pMHC/ICAM-1 vesicles – MLPCN validation set, flow cytometry, LFA-1/ICAM-1 modulator project, pilot screen (AID 2523;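 active = response below a set limit, under 55% cells CD8-positive and vesicle-bound, and CD8 cells' 90th-percentile brightness under 279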;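 for vesicle binding response: mean PE anti-B7-1 fluorescence of CD8+ cells relative to row control; 100% = QL9-loaded vesicles with DMSO vehicle in the same plate row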); details: 2C mouse CD8+ T cells, at 7 µM, stronger effect = lower value; double positive events: measured here: CD8+/vesicle+ event percentage
[7] = biological target: Integrin beta-1 (Homo sapiens) + Integrin alpha-4 (Homo sapiens) (UniProt P13612+P05556); assay: alpha4beta1 integrin LIBS antibody binding reduction – U937 cells, HUTS-21 mAb, flow cytometry, validation set, VLA-4 allosteric modulator project, pilot screen (AID 2674;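 active = inhibition above 50%, about 3 SD of the validation set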;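 note: antibody binding induced by the VLA-4 ligand LDV present at three times its Kd; 0% = LDV ligand with antibody and no compound and 100% = antibody without LDV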); details: HUTS-21 LIBS mAb binding, at 6.7 µM, stronger effect = higher value
[8] = calorie-restriction mimetic ROS inhibitors, yeast – validation compound set, pilot screen (AID 2706;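 active = superoxide response below 65% of plate, a cut near 3 SD across the whole screen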;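 note: yeast exposed to compound for one week at 30 degrees C before staining; 100% = mean of all compound wells on the same plate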); details: S. cerevisiae aging, superoxide DHE fluorescence; at 10 µM; stronger effect = lower value
[9] = biological target: Beta-adrenergic receptor kinase 1 (Homo sapiens) (UniProt P25098); assay: GRK2 binders displacing RNA aptamer, biochemical, validation, human GRK2, bead flow cytometry (AID 488806;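 active = aptamer binding inhibition above 30%, about 3 SD of noise from non-fluorescent compounds; inactive = inhibition at or below 30%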); details: bead-bound GRK2, FAM-aptamer displacement, at 10 µM, stronger effect = higher value
[10] = biological target: Beta-2 adrenergic receptor (Homo sapiens) (UniProt P07550); assay: agonist-induced loss of surface beta2AR – cell-based, FAP fluorogen, flow cytometry, validation set, pilot screen (AID 504459;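 active = percent response above 42, roughly 3 SD of non-fluorescent test compounds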;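 note: agonist-driven loss of surface beta2AR via internalization measured by FAP dye flow cytometry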); details: Am2.2-beta2AR cells, at 10 µM, stronger effect = higher value
[11] = biological target: AP-2 complex subunit beta (Homo sapiens) (UniProt P63010); assay: beta-arrestin/AP2 interaction blockers – biochemical, validation set, GST-AP2 beads, flow cytometry, pilot screen (AID 504541;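 active = inhibition above 54%, about 3 SD of non-fluorescent compounds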;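 note: AP2 carries R879A mutation and is captured from E. coli lysate; bead-bound FITC arrestin peptide fluorescence measuring arrestin peptide binding to AP2; 0% = DMSO wells and 100% = excess unlabeled arrestin peptide control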); details: FITC arrestin peptide, at 10 µM, stronger effect = higher value
[12] = cytosolic pH regulators acting via V-ATPase – S. cerevisiae, pHLuorin, HTS validation (AID 504600; in the data active = response above about 15%;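 note: plate controls were DMSO for no effect and reference compound for full effect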); details: V-ATPase proton transport, at 10 µM, stronger effect = higher value
[13] = test system: anti-desmoglein-3 scFv antibody binding to human DSG3; assay: blockers of pathogenic pemphigus antibody–desmoglein-3 binding – biochemical, validation compound set, bead-based, flow cytometry, pilot screen (AID 588368;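 active = binding below the plate cutoff, the plate median minus 3 SD, with a reading above zero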;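 note: signal is the median channel fluorescence of bead-bound GFP antibody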); details: Protein G beads, DSG3-Fc, scFv-GFP binding, at 10 µM, stronger effect = lower value
[14] = test system: Botulinum neurotoxin type F light chain protease (Clostridium botulinum); assay: Clostridium botulinum type F light chain protease inhibitors, microsphere substrate cleavage, validation (AID 588459); details: multiplex microsphere protease substrate cleavage assay, flow cytometry; at 10 µM; stronger effect = higher value
[15] = biological target: Botulinum neurotoxin type A (Clostridium botulinum) (UniProt P0DPI0); assay: BoNT/A light chain protease inhibitors, biochemical, multiplex microsphere flow cytometry, validation set (AID 588460); details: at 10 µM, stronger effect = higher value
[16] = biological target: Lethal factor (Bacillus anthracis) (UniProt P15917); assay: Bacillus anthracis lethal factor inhibition, microsphere flow cytometry protease assay, validation at 10 µM (AID 588461); details: multiplex microsphere protease cleavage assay, stronger effect = higher value
[17] = Nile Red efflux blockade in pump-expressing yeast – validation compound set, multiplex, phenotypic, pilot screen (AID 588506;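 active = efflux inhibition above 0.42, the validation set average plus 4 SD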;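 note: Nile Red retained in cells so higher fluorescence means more efflux inhibition; 0 = negative control wells and 1 = enniatin B 25 µM full block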); details: S. cerevisiae pump-expressing triplex, Nile Red efflux flow cytometry; at 10 µM; stronger effect = higher value
[18] = biological target: ATP-binding cassette sub-family B member 6 (Homo sapiens) (UniProt Q9NP58); assay: blockers of ABCB6-driven porphyrin uptake – K562-ABCB6 cells, flow cytometry, validation set, pilot screen (AID 588550;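 active = inhibition above the screen-wide mean plus 3 SD, about 51%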;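 note: 0% = DMSO wells and 100% = benzethonium chloride 70 µM positive control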); details: K562-ABCB6 porphyrin accumulation, 1 h, at 10 µM, stronger effect = higher value
[19] = AML differentiation inducers, ER-HoxA9 marrow cells – cell-based, GFP/MAC1 double positive, flow cytometry, validation set, primary screen (AID 588685;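 active = differentiation response of at least 50%, scaled between solvent and reference control, from cells with both markers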;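 note: compound exposure lasts four days before antibody staining and flow analysis; 0% = DMSO wells and 100% = 5 µM fulvestrant positive control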); details: stronger effect = higher value

Chain of Beta-2 adrenergic receptor (Homo sapiens) (P07550 whole entry, looked up): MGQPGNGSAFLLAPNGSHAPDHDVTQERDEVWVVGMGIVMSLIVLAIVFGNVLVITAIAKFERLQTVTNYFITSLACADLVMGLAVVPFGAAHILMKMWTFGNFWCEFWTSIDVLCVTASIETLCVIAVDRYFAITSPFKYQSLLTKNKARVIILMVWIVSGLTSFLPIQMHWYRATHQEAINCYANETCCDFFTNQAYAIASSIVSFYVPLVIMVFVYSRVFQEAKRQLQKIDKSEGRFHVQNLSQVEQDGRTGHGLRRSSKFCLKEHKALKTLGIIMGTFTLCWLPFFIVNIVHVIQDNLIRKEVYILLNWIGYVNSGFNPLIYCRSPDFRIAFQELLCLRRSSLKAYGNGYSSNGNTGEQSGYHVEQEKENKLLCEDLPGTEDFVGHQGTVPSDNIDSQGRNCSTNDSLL
Chain of Integrin beta-1 (Homo sapiens) + Integrin alpha-4 (Homo sapiens) (P05556 whole entry, looked up): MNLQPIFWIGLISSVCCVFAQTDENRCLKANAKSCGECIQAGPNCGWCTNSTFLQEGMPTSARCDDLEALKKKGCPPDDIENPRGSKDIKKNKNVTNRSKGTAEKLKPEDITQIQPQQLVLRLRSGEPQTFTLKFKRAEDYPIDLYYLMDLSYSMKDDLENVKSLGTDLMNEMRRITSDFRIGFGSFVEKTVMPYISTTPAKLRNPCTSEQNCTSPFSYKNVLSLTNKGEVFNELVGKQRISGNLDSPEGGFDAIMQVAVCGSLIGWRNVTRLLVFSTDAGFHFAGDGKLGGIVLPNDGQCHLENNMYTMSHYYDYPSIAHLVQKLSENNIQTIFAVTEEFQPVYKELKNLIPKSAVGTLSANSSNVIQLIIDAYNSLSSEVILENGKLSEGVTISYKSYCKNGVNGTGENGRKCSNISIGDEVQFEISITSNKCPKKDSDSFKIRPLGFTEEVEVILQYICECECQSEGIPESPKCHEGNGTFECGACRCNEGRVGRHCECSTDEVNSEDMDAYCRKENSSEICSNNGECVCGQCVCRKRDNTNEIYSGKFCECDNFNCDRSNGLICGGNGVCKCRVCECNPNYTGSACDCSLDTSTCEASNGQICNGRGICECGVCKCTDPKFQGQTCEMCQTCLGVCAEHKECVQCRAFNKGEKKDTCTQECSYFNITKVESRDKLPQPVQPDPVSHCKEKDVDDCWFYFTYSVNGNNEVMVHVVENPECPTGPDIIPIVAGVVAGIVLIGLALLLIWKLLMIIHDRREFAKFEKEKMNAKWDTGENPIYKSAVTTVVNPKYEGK
Chain of Integrin beta-1 (Homo sapiens) + Integrin alpha-4 (Homo sapiens) (P13612 whole entry, looked up): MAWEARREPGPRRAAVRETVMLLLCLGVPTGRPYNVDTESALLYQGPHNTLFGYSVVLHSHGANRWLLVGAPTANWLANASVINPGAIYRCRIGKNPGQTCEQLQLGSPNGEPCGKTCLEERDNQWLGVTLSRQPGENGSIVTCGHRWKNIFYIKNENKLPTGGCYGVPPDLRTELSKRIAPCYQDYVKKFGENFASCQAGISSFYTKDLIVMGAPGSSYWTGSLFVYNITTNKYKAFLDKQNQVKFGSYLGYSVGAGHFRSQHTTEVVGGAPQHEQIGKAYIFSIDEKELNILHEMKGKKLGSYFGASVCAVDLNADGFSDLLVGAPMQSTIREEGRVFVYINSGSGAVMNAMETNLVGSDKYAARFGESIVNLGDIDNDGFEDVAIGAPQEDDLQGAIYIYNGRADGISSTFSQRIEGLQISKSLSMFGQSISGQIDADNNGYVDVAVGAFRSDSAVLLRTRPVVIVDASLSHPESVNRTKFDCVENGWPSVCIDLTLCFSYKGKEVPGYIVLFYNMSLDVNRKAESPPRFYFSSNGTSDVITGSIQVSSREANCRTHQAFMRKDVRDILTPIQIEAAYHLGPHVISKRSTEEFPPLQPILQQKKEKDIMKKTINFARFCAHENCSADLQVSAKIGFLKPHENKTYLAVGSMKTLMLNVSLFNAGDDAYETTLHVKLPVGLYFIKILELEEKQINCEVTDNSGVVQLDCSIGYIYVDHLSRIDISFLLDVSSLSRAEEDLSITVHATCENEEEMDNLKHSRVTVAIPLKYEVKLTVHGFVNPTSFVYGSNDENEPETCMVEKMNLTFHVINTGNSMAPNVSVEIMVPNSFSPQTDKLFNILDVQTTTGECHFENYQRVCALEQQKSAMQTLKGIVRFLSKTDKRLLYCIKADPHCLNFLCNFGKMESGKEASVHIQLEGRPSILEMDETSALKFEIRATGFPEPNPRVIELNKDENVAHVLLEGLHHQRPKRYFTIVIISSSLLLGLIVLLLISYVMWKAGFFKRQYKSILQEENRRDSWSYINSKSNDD
Chain of AP-2 complex subunit beta (Homo sapiens) (P63010 whole entry, looked up, one chain of several): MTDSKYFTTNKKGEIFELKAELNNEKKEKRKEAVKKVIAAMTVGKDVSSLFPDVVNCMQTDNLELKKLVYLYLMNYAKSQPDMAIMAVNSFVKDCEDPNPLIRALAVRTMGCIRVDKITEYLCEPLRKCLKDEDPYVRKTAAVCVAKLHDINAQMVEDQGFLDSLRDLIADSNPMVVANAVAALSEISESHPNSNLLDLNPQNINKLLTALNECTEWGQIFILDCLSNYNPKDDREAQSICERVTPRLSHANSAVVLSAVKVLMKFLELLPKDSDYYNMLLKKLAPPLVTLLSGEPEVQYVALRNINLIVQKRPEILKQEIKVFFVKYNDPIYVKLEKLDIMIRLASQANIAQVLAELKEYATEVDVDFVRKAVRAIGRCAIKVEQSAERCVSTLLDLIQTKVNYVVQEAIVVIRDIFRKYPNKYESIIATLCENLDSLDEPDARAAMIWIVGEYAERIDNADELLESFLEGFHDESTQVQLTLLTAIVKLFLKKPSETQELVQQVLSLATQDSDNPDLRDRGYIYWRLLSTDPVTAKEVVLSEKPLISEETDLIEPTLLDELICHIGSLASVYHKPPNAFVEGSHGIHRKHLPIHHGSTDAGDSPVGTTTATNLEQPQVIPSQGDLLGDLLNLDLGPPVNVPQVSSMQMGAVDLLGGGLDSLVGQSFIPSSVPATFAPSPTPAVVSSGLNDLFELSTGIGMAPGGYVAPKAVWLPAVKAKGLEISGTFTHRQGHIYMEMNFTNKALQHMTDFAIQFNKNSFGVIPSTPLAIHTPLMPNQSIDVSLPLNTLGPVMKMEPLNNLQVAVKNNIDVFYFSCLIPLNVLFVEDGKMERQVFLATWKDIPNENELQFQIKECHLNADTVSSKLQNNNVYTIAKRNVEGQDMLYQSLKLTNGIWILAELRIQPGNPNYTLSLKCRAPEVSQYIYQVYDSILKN
Chain of ATP-binding cassette sub-family B member 6 (Homo sapiens) (Q9NP58 whole entry, looked up): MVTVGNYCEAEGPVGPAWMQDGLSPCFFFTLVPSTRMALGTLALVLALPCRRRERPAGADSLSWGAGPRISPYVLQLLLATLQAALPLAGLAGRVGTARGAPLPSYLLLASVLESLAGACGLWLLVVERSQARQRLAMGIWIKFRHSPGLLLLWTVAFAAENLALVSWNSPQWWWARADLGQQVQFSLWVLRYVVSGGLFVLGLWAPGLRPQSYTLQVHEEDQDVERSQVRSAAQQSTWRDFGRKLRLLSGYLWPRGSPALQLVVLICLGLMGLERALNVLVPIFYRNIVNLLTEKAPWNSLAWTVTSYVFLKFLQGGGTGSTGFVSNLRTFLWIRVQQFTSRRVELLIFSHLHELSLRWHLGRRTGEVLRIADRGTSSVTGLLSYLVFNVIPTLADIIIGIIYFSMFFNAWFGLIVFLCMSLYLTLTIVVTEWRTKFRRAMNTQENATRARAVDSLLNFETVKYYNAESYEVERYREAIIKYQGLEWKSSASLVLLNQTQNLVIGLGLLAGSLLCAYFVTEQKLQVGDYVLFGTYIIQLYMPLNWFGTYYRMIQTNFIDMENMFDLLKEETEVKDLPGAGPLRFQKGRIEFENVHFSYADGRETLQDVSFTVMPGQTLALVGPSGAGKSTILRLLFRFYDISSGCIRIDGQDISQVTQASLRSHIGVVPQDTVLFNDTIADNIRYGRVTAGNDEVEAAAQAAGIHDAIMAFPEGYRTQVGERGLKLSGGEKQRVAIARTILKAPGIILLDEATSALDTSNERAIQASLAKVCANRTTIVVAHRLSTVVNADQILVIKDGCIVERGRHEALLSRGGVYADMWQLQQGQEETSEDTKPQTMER
Chain of Lethal factor (Bacillus anthracis) (P15917 whole entry, looked up): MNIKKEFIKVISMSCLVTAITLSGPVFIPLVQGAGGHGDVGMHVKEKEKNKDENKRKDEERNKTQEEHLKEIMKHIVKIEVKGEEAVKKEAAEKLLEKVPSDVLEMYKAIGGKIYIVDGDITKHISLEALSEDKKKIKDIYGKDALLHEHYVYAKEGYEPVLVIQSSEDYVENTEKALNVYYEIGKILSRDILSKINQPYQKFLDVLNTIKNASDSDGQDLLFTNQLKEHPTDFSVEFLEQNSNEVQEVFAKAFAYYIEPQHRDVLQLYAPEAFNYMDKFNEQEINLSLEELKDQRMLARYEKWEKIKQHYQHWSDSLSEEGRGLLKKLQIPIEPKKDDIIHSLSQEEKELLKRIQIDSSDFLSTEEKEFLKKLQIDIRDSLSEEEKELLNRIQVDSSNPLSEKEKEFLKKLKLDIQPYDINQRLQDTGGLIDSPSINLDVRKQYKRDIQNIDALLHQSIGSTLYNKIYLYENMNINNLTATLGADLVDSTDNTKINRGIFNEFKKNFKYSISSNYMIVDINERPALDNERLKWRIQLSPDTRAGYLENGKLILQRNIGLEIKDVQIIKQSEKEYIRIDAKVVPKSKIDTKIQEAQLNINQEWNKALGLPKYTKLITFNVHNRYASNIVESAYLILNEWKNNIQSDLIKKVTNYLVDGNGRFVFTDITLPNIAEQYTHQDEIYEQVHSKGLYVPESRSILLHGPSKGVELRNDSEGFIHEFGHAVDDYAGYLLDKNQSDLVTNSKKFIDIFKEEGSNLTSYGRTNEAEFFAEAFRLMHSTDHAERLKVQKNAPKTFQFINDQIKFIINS

Cc1ccc(-n2c(C)cc(/C=C3/C(=O)NC(=O)N(C)C3=O)c2C)cc1
inactive: percent of DMSO control GFP [1] 103% | GFP response vs DMSO [2] 103% | percent response of DMSO control [3] 107% | GFP response vs DMSO [4] 103% | GFP response, % of DMSO [5] 106% | vesicle binding response [6] 164% | inhibition [7] 0.25% | superoxide response (% of plate) [8] 94.5% | aptamer binding inhibition [9] -5% | response [10] 3.21% | inhibition [11] -0.22% | response [12] 5.34% | binding (% of control) [13] 108% | inhibition [14] -1.4% | inhibition [15] 0.3% | inhibition [16] -5% | efflux inhibition (fraction of control) [17] -0.22 | inhibition [18] -2% | differentiation response [19] -14.8%
64.1%: double positive events [6]

COc1ccc(CN2CC3CC(C2)c2cccc(=O)n2C3)cc1OC (stereo not given)
60.2%: double positive events [6]
inactive: percent of DMSO control GFP [1] 105% | GFP response vs DMSO [2] 101% | percent response of DMSO control [3] 95.4% | GFP response vs DMSO [4] 84.1% | GFP response, % of DMSO [5] 95.1% | vesicle binding response [6] 170% | inhibition [7] 14.1% | superoxide response (% of plate) [8] 93% | aptamer binding inhibition [9] 0% | response [10] 2.8% | inhibition [11] -0.56% | response [12] 1% | binding (% of control) [13] 100% | inhibition [14] 1.7% | inhibition [15] -1.2% | inhibition [16] -0.8% | efflux inhibition (fraction of control) [17] 0.39 | inhibition [18] 8% | differentiation response [19] 4.15%

COc1ccc(-c2nc3ccccc3c(=O)o2)cc1
78.9%: double positive events [6]
inactive: percent of DMSO control GFP [1] 103% | GFP response vs DMSO [2] 95.2% | percent response of DMSO control [3] 92% | GFP response vs DMSO [4] 106% | GFP response, % of DMSO [5] 87.9% | vesicle binding response [6] 308% | inhibition [7] -19.5% | superoxide response (% of plate) [8] 99.5% | aptamer binding inhibition [9] 1% | response [10] 12.6% | inhibition [11] -5.48% | response [12] -0.56% | binding (% of control) [13] 102% | inhibition [14] 1.8% | inhibition [15] 1.3% | inhibition [16] 0.8% | efflux inhibition (fraction of control) [17] 0.22 | inhibition [18] -2% | differentiation response [19] 2.4%

CCn1c(O)c(C(=O)CC2NCCc3ccccc32)c(=O)n(CC)c1=S (stereo not given)
55.8%: double positive events [6]
inactive: percent of DMSO control GFP [1] 95.2% | GFP response vs DMSO [2] 118% | percent response of DMSO control [3] 97.7% | GFP response vs DMSO [4] 132% | GFP response, % of DMSO [5] 101% | vesicle binding response [6] 186% | inhibition [7] -7.25% | superoxide response (% of plate) [8] 113% | aptamer binding inhibition [9] 1% | response [10] 20.4% | inhibition [11] 5.21% | response [12] 1.26% | binding (% of control) [13] 102% | inhibition [14] 2.4% | inhibition [15] 1.1% | inhibition [16] -11.5% | efflux inhibition (fraction of control) [17] -0.03 | inhibition [18] -11% | differentiation response [19] -15.2%

CCn1ccnc1CN1CCCC(C(=O)c2cc(F)ccc2OC)C1 (stereo not given)
inactive: percent of DMSO control GFP [1] 100% | GFP response vs DMSO [2] 93% | percent response of DMSO control [3] 96.7% | GFP response vs DMSO [4] 99.9% | GFP response, % of DMSO [5] 102% | vesicle binding response [6] 125% | inhibition [7] -3.16% | superoxide response (% of plate) [8] 96.9% | aptamer binding inhibition [9] 2% | response [10] -6.87% | inhibition [11] 18.6% | response [12] 1.54% | binding (% of control) [13] 98.4% | inhibition [14] 0.8% | inhibition [15] -1.2% | inhibition [16] -1.6% | efflux inhibition (fraction of control) [17] -0.21 | inhibition [18] 3% | differentiation response [19] -8.8%
61.5%: double positive events [6]

CCCC[N+]1(C)[C@@H]2CC(OC(=O)[C@H](CO)c3ccccc3)C[C@H]1[C@@H]1O[C@@H]12 (stereo not given in full)
59.9%: double positive events [6]
inactive: percent of DMSO control GFP [1] 107% | GFP response vs DMSO [2] 109% | percent response of DMSO control [3] 106% | GFP response vs DMSO [4] 112% | GFP response, % of DMSO [5] 111% | vesicle binding response [6] 150% | inhibition [7] -15.8% | superoxide response (% of plate) [8] 97.4% | aptamer binding inhibition [9] 4% | response [10] -2.08% | inhibition [11] 0.96% | response [12] -3.56% | binding (% of control) [13] 96.4% | inhibition [14] 1.1% | inhibition [15] 0.2% | inhibition [16] -5.3% | efflux inhibition (fraction of control) [17] 0.3 | inhibition [18] 28% | differentiation response [19] 13%

COc1ccc(NC2=NCC(C)S2)cc1 (stereo not given)
69.5%: double positive events [6]
inactive: percent of DMSO control GFP [1] 103% | GFP response vs DMSO [2] 101% | percent response of DMSO control [3] 109% | GFP response vs DMSO [4] 89.3% | GFP response, % of DMSO [5] 96% | vesicle binding response [6] 150% | inhibition [7] 11% | superoxide response (% of plate) [8] 101% | aptamer binding inhibition [9] 2% | response [10] 5.38% | inhibition [11] 5.98% | response [12] 4.39% | binding (% of control) [13] 100% | inhibition [14] -2.8% | inhibition [15] 0.2% | inhibition [16] -2.7% | efflux inhibition (fraction of control) [17] 0.195 | inhibition [18] 0% | differentiation response [19] -3.11%

CC(C)(C)C(O)C(Oc1ccc(Cl)cc1)n1cncn1 (stereo not given)
62%: double positive events [6]
inactive: percent of DMSO control GFP [1] 105% | GFP response vs DMSO [2] 107% | percent response of DMSO control [3] 106% | GFP response vs DMSO [4] 121% | GFP response, % of DMSO [5] 115% | vesicle binding response [6] 218% | inhibition [7] 1.44% | superoxide response (% of plate) [8] 277% | aptamer binding inhibition [9] 2% | response [10] -29.1% | inhibition [11] 7.17% | response [12] -0.61% | binding (% of control) [13] 100% | inhibition [14] -0.4% | inhibition [15] 0% | inhibition [16] -4.4% | efflux inhibition (fraction of control) [17] -0.04 | inhibition [18] 4% | differentiation response [19] 6.83%
